Most compounds without a hit are left out; they make up all but 19% or so of the library.
TDP1 cell noCPT: qHTS for Inhibitors of human tyrosyl-DNA phosphodiesterase 1 (TDP1): qHTS in cells in absence of CPT; 420,000 compounds, 15% hits; AID 686978, 2013; Potency, µM (doses to about 46.2 µM), inactives show at the top dose activity change, negative = growth inhibition, usual class: inhibitors; DT40 Tdp1-/- hTDP1 cells, no CPT, ATP luminescence, 48 h; note: potency is the fitted concentration of half-maximal effect; % is set by controls: 0 for no effect and ±100 for the full control effect; nearly all actives have a fitted effect of over 55% in size
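Readout: luminescence from CellTiter-Glo after 30 min in the dark at RT. Cells: DT40 Tdp1-/- with stable hTDP1, 400/well. Exposure: compounds alone, ≥48 hr, 37 °C.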
TDP1 cell CPT: qHTS for Inhibitors of human tyrosyl-DNA phosphodiesterase 1 (TDP1): qHTS in cells in presence of CPT; chicken DT40 Tdp1-/-;hTDP1 cells + 20 nM CPT, ATP luminescence, 48 h; Potency, µM (top dose mostly 46.2 µM), for the others: top-dose activity change, negative = growth inhibition, hits mostly inhibitors; 420,000 compounds, 12% hits; note: potency is the fitted concentration of half-maximal effect; % is set by controls: 0 for no effect and ±100 for the full control effect; nearly all actives have a fitted effect of over 55% in size
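Cell growth measured by CellTiter-Glo luminescence after a minimum 48 h, 37 C compound exposure with 20 nM CPT in Tdp1-knockout DT40 cells stably expressing hTDP1, seeded 400/well; qHTS titration format.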
IL-1B inflam inh: qHTS for Inhibitors of Inflammasome Signaling: IL-1-beta AlphaLISA Primary Screen; THP-1 LPS/ATP IL-1B secretion, AlphaLISA, 16 h; hits give low values; activity change, % at 57.5 µM; 360,000 compounds, 4.7% hits; AID 743279, 2014; in the data active = activity change below about -50%; inconclusive = mostly about -30% to -49%; note: % is set by controls: 0 for no effect and ±100 for the full control effect
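Secreted IL-1B measured by AlphaLISA bead assay after 16 h compound exposure of THP-1 cells; compounds (final up to 57.5 uM) added 1 h before LPS (250 ng/mL) and ATP (1.25 mM) stimulation; lower signal means less secretion.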
SW480 rereplic: A quantitative high throughput screen for small molecules that induce DNA re-replication in SW480 colon adenocarcinoma cells. AID 624297, 2012. 340,000 compounds, 1.8% hits. SW480 DNA re-replication, Hoechst DNA content imaging, 48 h. Potency, µM (doses to about 46.1 µM), without a hit: at the highest dose re-replication activation, usual class: activators; note: potency is the fitted concentration of half-maximal effect; % of control where 0% means no effect; nearly all actives have a fitted effect of over 55% in size
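Cells (250 per well) received 23 nL compound or DMSO by pin tool and were kept 48 hr at 37 C, 5% CO2. Nuclei were then stained with Hoechst for 40 min and scanned for DNA content.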
BCR signal inh: qHTS Assay to Find Inhibitors of Chronic Active B-Cell Receptor Signaling; ABC-DLBCL IkBa-CBG/CBR reporter, luminescence ratio, 4 h; Potency, µM (top dose mostly 46.1 µM), without a hit: top-dose activity change, negative = inhibition, hits mostly inhibitors; 340,000 compounds, 0.05% hits; AID 493014, 2011; active = well fitted inhibition curve with a large enough effect in the signal ratio, with a control signal flat, not every such curve was filed as active; inconclusive = small, poorly fitted or top-dose-only effect, or effect the other way, or a change in a side signal; the % refers to the signal ratio;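 note: potency is the fitted concentration of half-maximal effect; plate controls were basal doxycycline-induced cells for no effect and cells given 10 µM MG132 for full effect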
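TMD8 ABC-DLBCL cells carrying doxycycline-inducible green luciferase fused to IkappaBalpha plus unfused red luciferase were exposed to compounds (up to 46 uM) for 4 hrs at 37C. Activity came from the overlap-corrected green/red luminescence ratio.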
MCF10A rereplic: A quantitative high throughput screen for small molecules that induce DNA re-replication in MCF 10a normal breast cells; 350,000 compounds, 2.9% hits; Potency, µM (top dose mostly 46.1 µM), for inactives: top-dose activity, positive = re-replication, usual class: activators; MCF 10A DNA re-replication, Hoechst nuclear intensity, 48 h; note: potency is the fitted concentration of half-maximal effect; % of control where 0% means no effect; nearly all actives have a fitted effect of over 50% in size
Active calls of the source: *; u = inconclusive; x = no result given. Unless noted, calls come from the whole dose curve; as a rule, active = well fitted curve in the direction sought with a large enough effect; inconclusive = small, poorly fitted or top-dose-only effect, or another doubt; inactive = no such curve, though single readings can be large; an effect the other way counts as inactive or inconclusive.

SMILES | TDP1 cell noCPT | TDP1 cell CPT | IL-1B inflam inh | SW480 rereplic | BCR signal inh | MCF10A rereplic
Cn1cnc([N+](=O)[O-])c1S(=O)(=O)Oc1ccccc1 | 1µM* | 0.65µM* | -94* | 4.1µM* | x | 7.3µM*
COc1ccc(OC)c(CCNC(=O)c2ccccc2NC(=O)C2=C(C)OCCS2)c1 | u | u | 0 | u | 1% | 1%
O=C(O)C(Cc1cn[nH]n1)=NO | -14% | 1% | 12 | -21% | 0% | 10%
c1ccc2c(-c3cncc4ccccc34)cncc2c1 | u | u | -2 | u | x | u
O=C(CCN1C(=O)C2CCCCC2C1=O)N1CCN(S(=O)(=O)c2c(F)cccc2F)CC1 (stereo unspecified) | -2% | -8% | -2 | -6% | u | 0%
CC(C)(C)n1nnnc1C(c1cccc(C#N)c1)N1CCCCCC1 (stereo unspecified) | 16µM* | u | -17 | u | 12% | -1%
CN(C(=O)C=Cc1ccccc1)c1ccccc1 | -23% | -5% | -9 | -1% | x | 9%
COc1ccc(CCC(=O)N/N=C/c2ccc3c(c2)OCO3)cc1 | -6% | 4% | 5 | -6% | x | -3%
O=C(CSc1c2c(nc3ccccc13)CCC2)N1CCCC1 | 6% | 2% | -8 | -14% | 15% | 3%
CCn1c2c(c3cc(Br)ccc31)CCC/C2=N\O | u | 1% | 20 | -3% | x | 13µM*
O=C(NCc1ccc(F)cc1)c1cc(C2CCCCN2S(=O)(=O)c2ccc(F)cc2F)on1 (stereo unspecified) | u | 23µM* | 2 | x | x | x
CN(C)C1C(=O)c2ccccc2C1=O | -4% | 11% | -1 | -35% | -2% | 0%
Cc1ncc(COC(=O)C(C)C)c2cc(C(=O)Nc3ccccc3C(F)(F)F)c(=O)oc12 | -16% | -13% | x | x | x | x
CC(=O)N1CCCc2ccc(NS(=O)(=O)c3ccc(C)cc3)cc21 | 26µM* | u | 21 | u | u | u
CNc1nc(N)c([N+](=O)[O-])c(Nc2cccc(Cl)c2)n1 | u | u | 21 | 4% | u | -2%
COc1cc(/C=N/NC(=O)C2CC(=O)N(c3ccc(C)cc3)C2)cc(OC)c1OC (stereo unspecified) | -22% | 1% | -9 | 11% | -10% | 6%
CCOC(=O)c1c(NC(C)=O)c2c3c(sc2n1Cc1nc(-c2cccc(C)c2)oc1C)CCCC3 | u | 3.7µM* | x | x | x | x
CC(C)(C)c1nc(SCC(=O)NNC(=O)c2ccccc2)c2ccccc2n1 | u | u | -91* | 0% | -29% | u
Cc1c(-c2ccccc2)c(-c2ccc(OCCN(C)C)cc2)n2ccccc12 | u | u | -59* | u | x | u
O=C(Nc1ccccc1N1CCN(C(=O)c2ccccc2)CC1)c1cc2ccccc2o1 | 21µM* | u | 17 | -1% | -13% | 0%
CC(C)(C)c1ccc(C(=O)N2CCN(C(=O)C3CCCCC3)CC2)cc1 | u | 15µM* | -10 | -2% | u | 26%
CN(C)/C=C(/C(=O)c1ccc(Cl)cc1)n1cncn1 | 19% | -6% | 43 | -5% | 5% | 3%
Cn1c(=O)c(-c2cccs2)nc2cnc(N3CCNCC3)nc21 | -26% | -21% | x | x | x | x
NC(=O)c1ccc(NC(=O)CN2C(=O)NC(c3ccccc3)(c3ccccc3)C2=O)cc1 | -1% | 4% | -5 | -20% | 1% | 2%
O=C(Nc1ccccc1)c1ccc(-n2nncc2-c2ccccc2)cc1 | u | 10µM* | x | x | x | x
SMILES | TDP1 cell noCPT | TDP1 cell CPT | IL-1B inflam inh | SW480 rereplic | BCR signal inh | MCF10A rereplic
O=C(COC(=O)/C=C/c1ccccc1)Nc1ccc(Cl)cn1 | -10% | -6% | 9 | -11% | 5% | 0%
Cc1ccc(N(CC(=O)Nc2cc(C)ccc2C)S(=O)(=O)c2c(C)noc2C)cc1 | 23µM* | u | x | x | x | x
CCc1ccc(-c2cc(C)no2)cc1S(=O)(=O)Nc1cc(OC)c(OC)c(OC)c1 | 16µM* | 16µM* | x | x | x | x
Cc1nnc(N2CCC(C(=O)NCc3cccc(Cl)c3)CC2)c2nn(-c3ccccc3)c(C)c12 | u | u | x | x | 1% | x
O=C(NCc1ccccc1)c1cc(C2CCCN(S(=O)(=O)c3cccs3)C2)on1 (stereo unspecified) | u | u | -59* | x | x | x
CCN(CC)S(=O)(=O)c1cc(NC(=O)CN2C(=O)NC3(CCCc4ccccc43)C2=O)ccc1C (stereo unspecified) | u | 23µM* | u | -2% | -5% | 11%
CC(C)CN1C(=O)NC2(CCCc3ccccc32)C1=O (stereo unspecified) | 17% | -1% | 28 | 12% | -5% | -2%
O=C(NC1CCCC1)C1C(c2ccc(C(F)(F)F)cc2)=Nc2ccccc2N1C(=O)c1cc2ccccc2[nH]1 (stereo unspecified) | 13µM* | u | 24 | x | x | x
COc1ccc(Cl)c(-c2cc(C(=O)Nc3ccc(C)c(NS(C)(=O)=O)c3)[nH]n2)c1 | u | u | -30 | x | x | x
O=C(NC1CCCc2c1cnn2-c1ccccc1F)c1ccncc1 (stereo unspecified) | 5.8µM* | 10µM* | 23 | x | x | x
COC(=O)[C@]12CCCCC=C1N(Cc1ccccc1)C(=O)[C@H](CC(=O)NCc1cccc3ccccc13)C2 | 18µM* | u | -10 | x | x | x
CC(C)C(c1nnnn1C(C)(C)C)N1CCN(c2cccc(Cl)c2)CC1 (stereo unspecified) | 13µM* | 18µM* | 9 | 11% | 8% | u
COc1ccc(C(CNC(=O)c2ccc(S(=O)(=O)Nc3ccc(F)cc3)cc2)N(C)C)cc1 (stereo unspecified) | 23µM* | 16µM* | 23 | 2% | -9% | -2%
CSc1ccc(CN(C)CC(=O)Nc2c(F)cccc2F)cc1 | u | 21µM* | 22 | u | -5% | 8%
O=C(Nc1ccc(F)cc1)c1ccccc1S(=O)(=O)c1ccccc1[N+](=O)[O-] | 15% | 9% | 4 | -10% | 0% | -11%
N#Cc1c(NC(=O)CSc2nc(N)cc(=O)[nH]2)sc2c1CCCC2 | 23µM* | u | 69 | -6% | u | 28%

High-throughput results as filed in PubChem.
